Measured values from PubChem BioAssay AID1508600 (Functional Genomics Laboratory (NCATS/FGL), 2020).
The whole screen tested about 53,000 sequences, of which about 3,700 (7%) were called active. The sample as a whole holds a higher share of actives than the screen did. Values without a mark were called inactive.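 The calls were made as follows: active = gene knockdowns whose robust z-score for IL-1 alpha signal is at least 2 or at most -2, so actives lie on both sides; inactive = the rest.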

Assay: Components of the Cytosolic LPS Sensing Pathway: Gene Identification via Genome-wide siRNA Screen
Details: RAW264.7 macrophages, IL-1a HTRF, actives lie on both sides, screened at 100 nM (by protocol), cells primed 5 h with Pam3CSK4 first
Source text: Non-canonical inflammasome activation by cytosolic LPS is a critical component of the host response to Gram-negative bacterial infection, however we lack a comprehensive understanding of the cellular processes that control this pathway. Here we describe a genome-wide siRNA screen to identify genes regulating the mouse macrophage IL-1 alpha response to cytosolic LPS.
RAW264.7 cells were maintained in complete DMEM media, comprising DMEM with 4.5 g/L glucose, 10% FBS (Gemini Bio-Products, West Sacramento, CA), 2 mM Glutamine (Lonza) and 20 mM HEPES (Lonza), hereafter complete DMEM.
The RNAi screen was conducted in 384-well format using the Ambion Silencer Mouse Genome siRNA Library (#4391425), which consists of three unique, nonoverlapping, nonpooled siRNAs for each of 17,000 gene targets. siRNA reagents ([…]) were stamped into 384-well white flat-bottom microplates (Corning, 3570) using a Velocity11 VPrep liquid handling system (Agilent) integrated into a BioCel robotic platform (Agilent) in columns 1-22, leaving columns 23-24 empty for negative (Ambion, Negative control #1) and positive (mouse Casp4) controls, respectively. The median value of each plate's negative control column was used to normalize sample wells, and the positive control was used to assess transfection efficiency and assay performance.
Lipofectamine RNAiMAX Transfection Reagent ([…]; Invitrogen) was added in […] serum-free, antibiotic-free media to plate wells using a Thermo Scientific Matrix WellMate and Microplate Stacker. Plates were incubated for 45 min at room temperature to allow for the sufficient formation of siRNA-lipid complexes. Cells were seeded at a density of 1x10^4 cells per well in 20 microL media containing 20% (vol/vol) FBS without antibiotics. The final concentration of siRNA in each well was 100 nM. Cells were cultured for 48h at 37 degrees C in 5% CO2 before addition of […] of TLR ligand Pam3CSK4 for 5 hours. The medium was then removed, replaced with […] growth media and cell were transfected with […] of LipidA and TransIT-TKO (Mirus) for 24 hour. At the end of the LipidA treatment, […] of supernatant was transferred to a 384 Greiner Bio-one non-binding low volume plate and […] of IL-1a HTRF reagent (Cisbio, 62MIL1APEH) was added and incubated at room temperature overnight. The plates were read on an EnVision plate reader (PerkinElmer). Cell viability was measured by adding 20ul Cell Titer Glo to the original plate and running a luminescence read on the EnVision. The quantified IL-1a signal for each siRNA gene-targeted well was divided by the median of the negative control wells and multiplied by 100 to achieve a negative control normalized value for each well/siRNA. This normalized value was then used to generate a robust z-score by first taking the log of each value and then by subtracting the median and dividing by the […].
GCCUGGAAUGCAGAAUCGATT against Vwa2 gave a z-score of -0.0276. In the case of GGAAAAGCAUCAAUUGAUGTT against Abca8b, the z-score is reported as -1.02. For GGUAUGAUCAAUGACUUACTT against Serpine1, the z-score was -0.165. GGAGAGAAAAAGUAAUAUCTT against Fgf1 gave a z-score of 0.843. Work on GAUGCCCAAUGUGCAAAUGTT against Defa-rs12 yielded a z-score of 1.06. In the case of GCGAAAAAGAUCGUCCUUGTT against Polr3a, the z-score is reported as -0.444. CCGUGAUAAUGUAACACCUTT against Prtg gave a z-score of 0.0383. For GGAGAUCCGUCGAAUCAACTT against Anxa4, the z-score was 3.19 (active). In the case of GGAGAUUUAAACAGCUAGGTT against Gmip, the z-score is reported as -0.418. GCCUGUCCACAUCACUGUATT against Tmem171 gave a z-score of -0.16. GGCAUCUGAGCUGAGGAUUTT against Gem showed a z-score of -0.295. Sequence GCUUUCAGUGAGGUACAAGTT against Gm4425 has a z-score of -1.25. In the case of CCCAGAAGCCUUAUCGUCUTT against Mzt1, the z-score is reported as 2.37 (active). In the case of GGUUUCCAUGGUAACGUGGTT against Tns1, the z-score is reported as 2.24 (active). In the case of GGCCACUUCGUGUUCUUUUTT against Hoxa10, the z-score is reported as 2.08 (active). Sequence GGGAAUUUCCUGAAAUCCUTT against Mettl8 has a z-score of -0.167. In the case of GGAUAAAGAAGGUAUUCUUTT against Mccc1, the z-score is reported as -0.891. For GGAUCAGCUGUUGCCAGAGTT against Zfp384, the z-score was 0.806. Sequence GCGAUAUGCAGAGAAGCGGTT against Prpf8 has a z-score of -1.63. GGACCUGGUCACCAUCUUGTT against Tram2 showed a z-score of -0.3. GGAGAAAGCUCAGCAUACATT against Usp3 gave a z-score of -0.484. In the case of AUGCUUUUUGGAGCCAUAUTT against Olfr307, the z-score is reported as 3.07 (active). In the case of UAUUAAACUCUUGAGACCGTT against Oxa1l, the z-score is reported as -0.571. “GGAAUAAAACUUCUGAGAATT against Oog1” showed a z-score of -1.66. For GCACGUCCAUUCUGCUUUCTT against Smco4, the z-score was 2.4 (active). Sequence GCUUAUAAGAGUCUAUCUUTT against Stam has a z-score of -0.217. For “GGGCAGAUGUAAUUCUUGUTT against Ctsm”, the z-score was 1.91. With CCCGGAGCUUGAAUUACUGTT against Usp7 the z-score was 2.36 (active). For GACAAGUUCUCAAGUAUCCTT against 1110006O24Rik, the z-score was -2.02 (active). With GAUACUUGGCUCCUAGAAGTT against Olfr803 the z-score was -1.22.
